TEAD-YAP block – TEAD-YAP interaction inhibition, primary screen, TEAD-YAP interaction inhibitor project, luminescence, HEK-TIYL cells; TEAD-Gal4/YAP UAS-luciferase luminescence; inhibition, % at 9.12 µM; 640,000 compounds, 1.4% hits; AID 1259422, 2018; in the data active = inhibition above about 32%
MITF primary – MITF inhibitors, primary screen, biochemical, AlphaScreen, human; Microphthalmia-associated transcription factor (Homo sapiens), O75030; AlphaScreen MITF homodimerization, bead proximity signal; inhibition, % at 2.6 µM; 650,000 compounds, 0.91% hits; AID 1259374, 2018; in the data active = inhibition above about 50%
FBW7 act – FBW7 E3 ligase activators, primary screen, biochemical, AlphaScreen, human; F-box/WD repeat-containing protein 7 (Homo sapiens), Q969H0; 650,000 compounds, 0.13% hits; AlphaScreen FBW7–phospho-cyclin E peptide binding, activator screen; normalized activity (activation), % at 26.1 µM; in the data active = normalized activity above about 1.9%;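 note: purified mutant Fbw7 with reduced substrate affinity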
Target sequence (Q969H0 whole entry, looked up): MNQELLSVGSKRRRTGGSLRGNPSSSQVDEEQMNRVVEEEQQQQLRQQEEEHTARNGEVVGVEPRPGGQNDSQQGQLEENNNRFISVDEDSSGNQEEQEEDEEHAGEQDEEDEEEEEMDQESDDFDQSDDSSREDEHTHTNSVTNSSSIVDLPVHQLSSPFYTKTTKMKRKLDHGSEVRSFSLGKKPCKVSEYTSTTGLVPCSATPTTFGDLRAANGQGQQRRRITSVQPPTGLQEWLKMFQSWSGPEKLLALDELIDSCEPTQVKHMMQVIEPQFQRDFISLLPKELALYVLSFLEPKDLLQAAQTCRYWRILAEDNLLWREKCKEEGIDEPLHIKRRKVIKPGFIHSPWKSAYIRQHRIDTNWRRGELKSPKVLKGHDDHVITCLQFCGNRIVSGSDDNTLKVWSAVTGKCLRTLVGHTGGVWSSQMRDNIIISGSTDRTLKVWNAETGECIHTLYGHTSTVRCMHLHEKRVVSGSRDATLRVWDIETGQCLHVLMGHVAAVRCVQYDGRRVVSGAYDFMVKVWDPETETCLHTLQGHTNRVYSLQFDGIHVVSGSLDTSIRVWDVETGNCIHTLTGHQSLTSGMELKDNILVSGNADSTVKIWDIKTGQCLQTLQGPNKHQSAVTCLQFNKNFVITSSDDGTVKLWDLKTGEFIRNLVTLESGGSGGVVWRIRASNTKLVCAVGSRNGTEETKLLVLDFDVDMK
GPR151 ag – activators of human GPR151, primary screen, cell-based, PathHunter beta-arrestin, luminescence. PathHunter beta-arrestin GPR151 cells. activation, % at 11.2 µM. 650,000 compounds, 1% hits. AID 1508602, 2020; in the data active = activation above about 4.9%
MITF inh conf – MITF inhibitors, retest of hits, confirmation, biochemical, AlphaScreen, triplicate; AlphaScreen MITF homodimerization, biotin/His-MITF beads; shares compounds with MITF primary; 4,700 compounds, 16% hits; inhibition, % at 2.6 µM; AID 1259372, 2018;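 active = inhibition above a cutoff derived from the DMSO control wells, cut at about 28% in these data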;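 note: inhibitors lower the bead chemiluminescence by keeping MITF from dimerizing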
AS interf DR – AlphaScreen optical interference compounds, dose response, counter-screen, biochemical, HTS; shares compounds with MITF primary; AlphaScreen optical interference counterscreen, cell-free; IC50, µM; 480 compounds, 6% hits; AID 1259373, 2018; call rule not given here
AS interf ctr – AlphaScreen optical interference compounds, counter-screen for MITF inhibitor project, biochemical, triplicate; inhibition, % at 2.6 µM; shares compounds with MITF primary; LysRS AlphaScreen counterscreen, signal interference; 4,700 compounds, 7.6% hits;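 active = inhibition above a cutoff derived from the DMSO control wells, cut at about 30% in these data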
Of the large screens only hits and unclear results are named; the others gave an inactive call (follow-up assays come after a bar, where shown). In the library only some 3.5% were active in any assay of this set; here they are far more common.

COc1ccc(/C=C2/C(=O)NC(=O)N(c3ccc(C)cc3)C2=O)c(OC)c1	none
c1ccc2[nH]c(CNc3nc(Nc4ccc(N5CCOCC5)cc4)nc4c3ncn4C3CCCCC3)nc2c1	none
COc1ccc(CN2CCN(CC3CC=CCC3)CC2)cc1 (stereo not given)	MITF primary 61 | MITF inh conf inactive | AS interf ctr inactive
Clc1cc(Cl)c(OCCCN2CCNCC2)c(Cl)c1	MITF primary 56 | MITF inh conf inactive | AS interf ctr inactive
COc1cccc(Nc2nnc(SCC(=O)NNC(=O)C3CC3)s2)c1	none
O=C(CNCCc1ccc(Cl)cc1)NCc1ccc2c(c1)OCO2	MITF primary 60.0 | MITF inh conf inactive | AS interf ctr inactive
O=C(O)c1c[nH]c2c(ccc3cccnc32)c1=O	MITF primary 121 (no result: TEAD-YAP block, FBW7 act) | MITF inh conf 98 | AS interf ctr 101
CN1CCN(CC(=O)Nc2c3c(nc4ccccc24)N(C)CC3)CC1	MITF primary 78.7 | MITF inh conf inactive | AS interf ctr inactive
O=C(c1ccc2c(c1)OCO2)N1CCCCCC1	none
O=C(CN(c1ccccc1)S(=O)(=O)c1ccccc1)N1CCOCC1	none
O=C(CN1CCCCC1)Nc1c2c(nc3c1CCC3)CCCC2	MITF primary 71.3 | MITF inh conf inactive | AS interf ctr inactive
CCOc1cc(C#N)c(NC(=O)c2cc([N+](=O)[O-])ccc2N2CCOCC2)cc1OCC	MITF primary 67 | MITF inh conf inactive | AS interf ctr inactive
COc1ccc(CN2CCN(Cc3ccc(SC)cc3)CC2)cc1OC	TEAD-YAP block 35, MITF primary 76 | MITF inh conf inactive | AS interf ctr inactive
O=c1c2cn[nH]c2nc(SCc2cccc(F)c2)n1-c1ccc(Oc2ccccc2)cc1	none
COc1ccc(OC)c(CN2CCN(C(=O)CCC3CCCC3)CC2)c1	MITF primary 52 | MITF inh conf inactive | AS interf ctr inactive
CCOc1ccc(C2c3[nH]c4ccccc4c3CCN2C(=O)c2ccco2)cc1 (stereo not given)	none
OC1CCN(c2cc(-c3cccnc3)nc(-c3ccccc3)n2)CC1	MITF primary 71.4 | MITF inh conf inactive | AS interf ctr inactive
Cc1cc2c(cc1S(=O)(=O)NC1CCCC(C)C1C)OCC(=O)N2 (stereo not given)	none
CCN1C=CC(=C(/C=C2\C=CC=CC2=O)CS(=O)(=O)O)C=C1	MITF primary 65 | MITF inh conf inactive | AS interf ctr inactive
CN(C)c1ccc(NC(=S)Nc2ccccn2)cc1	MITF primary 71 | MITF inh conf inactive | AS interf ctr inactive
CN(C)C(=O)C1C2NC(=S)N(c3ccc(Br)cc3)C1(C)Oc1ccc(Cl)cc12 (stereo not given)	MITF primary 68 | MITF inh conf inactive | AS interf ctr inactive
Cc1ccc2c(c1)N(CC(=O)Nc1ccc3c(c1)OCCO3)C(=O)CO2	none
O=C(CSc1nc(NCc2ccco2)c2ccccc2n1)N1CCN(c2ccccc2)CC1	MITF primary 52.2 | MITF inh conf inactive | AS interf ctr inactive
COC(CN1C(=O)C(=O)/C(=C(/O)c2ccccc2)C1c1cccs1)OC (stereo not given)	none
Cc1cc(NC(=O)CN2CCCCC2)c2ccccc2n1	MITF primary 50.7 | MITF inh conf inactive | AS interf ctr inactive
O=C(Cn1c(=S)[nH]c2ccccc2c1=O)N(CCO)Cc1ccccc1	MITF primary 63 | MITF inh conf inactive | AS interf ctr inactive
COC(=O)c1ccccc1OCCCCN1CC(C)OC(C)C1 (stereo not given)	MITF primary 62.5 | MITF inh conf inactive | AS interf ctr inactive
O=C(NC1CCCC1)c1nnc(Cc2cccc(F)c2)o1	none
CC1(C)CC(=O)C2=C(C1)OC(c1ccccc1Cl)C(C#N)=C2N (stereo not given)	none
COc1ccc(NC(=O)C2=C(C)NC(SCC(=O)Nc3ccccc3)=C(C#N)C2c2ccccc2)cc1 (stereo not given)	none
Cn1c(Nc2nc(NCc3ccccc3)c3ncn(C4CCCCC4)c3n2)nc2ccccc21	none
NCC(=O)Nc1c2c(nc3c1CCC3)CCC2	MITF primary 62.0 | MITF inh conf inactive | AS interf ctr inactive
COC(=O)c1cc(S(=O)(=O)N2CCN(c3ccccc3F)CC2)cn1C	none
O=C([C@@H](O)COc1ccc(Br)cc1)N1CCC(Nc2ccc3[nH]ncc3c2)C1 (stereo not given in full)	none
CCOc1ccc(NC(=O)C2CC(=O)N(CC)C(=Nc3cccc(Cl)c3)S2)cc1 (stereo not given)	none
Cc1ccc2occ(CN3CCC4(CC3)CC4C(=O)Nc3ccc(F)c(F)c3)c(=O)c2c1 (stereo not given)	MITF primary 73.7 | MITF inh conf inactive | AS interf ctr inactive
Cc1noc(C)c1-c1nc(NCc2nc3ccccc3[nH]2)c2ncn(-c3ccsc3)c2n1	none
CC(C)C(=O)N1CCN(c2ccc(NC(=O)c3ncn[nH]3)cc2)CC1	none
O=C(CN1CCC(c2ccncc2)CC1)Nc1ccc(N2CCCCC2)cc1	none
c1ccc2c(c1)CCN(c1nc(NC3CC3)c3ncn(-c4ccsc4)c3n1)C2	none
O=C(c1cc(Cc2ccccc2)no1)N1CCCC1	MITF primary 53 | MITF inh conf inactive | AS interf ctr inactive
Fc1ccc(CN2CCN(CC3CC=CCC3)CC2)cc1 (stereo not given)	MITF primary 65 | MITF inh conf inactive | AS interf ctr inactive
O=C(C(c1ccccc1)c1ccccc1)N1CCN(Cc2ccc(F)cc2)CC1	MITF primary 62 | MITF inh conf inactive | AS interf ctr inactive
COc1cccc(CN2CCC(C(=O)NC(C)C)CC2)c1	none
Cc1cc2c(c(=O)[nH]1)C(=O)O/C2=C\c1ccco1	MITF primary 61 | MITF inh conf 62 | AS interf DR inactive | AS interf ctr inactive
NNS(=O)(=O)c1ccc(N2CCCC2=O)cc1	none
NC(=O)C1CCN(Cc2ccc(Cl)c(Cl)c2)CC1	MITF primary 53.2 | MITF inh conf inactive | AS interf ctr inactive
CN1[C@@H](C(=O)Nc2cc(Cl)ccc2O)C[C@@H](c2cccs2)NS1(=O)=O	MITF primary 69.8 | MITF inh conf inactive | AS interf ctr inactive
O=C(CSCc1ccccc1)N1CCC(Cn2cnc3ccccc32)CC1	MITF primary 67.0 | MITF inh conf inactive | AS interf ctr inactive
Cc1cccc(NC2(C(F)(F)F)N=C3SCCN3C2=O)n1 (stereo not given)	MITF primary 80.4 | MITF inh conf inactive | AS interf ctr inactive
O=C(c1cnn(-c2ccccc2)n1)N1CCC(Cn2cnc3ccccc32)CC1	MITF primary 57.7 | MITF inh conf inactive | AS interf ctr inactive
Nc1ccc(C(=O)OCCCc2nc3cc4ccccc4cc3[nH]2)cc1	none
CCN(CC)c1nc(NCCc2ccc(O)cc2)nc(N2CCN(c3ccccn3)CC2)n1	none
Cc1ccc(/C=C(\C#N)C(=O)Nc2cccc(Cl)c2Cl)o1	none
Fc1ccc(C2Nc3ccc(Br)cc3C(c3ccccc3)O2)cc1 (stereo not given)	none
Cc1ccc(/C=C(\C#N)C(=O)Nc2c(Cl)cccc2Cl)o1	MITF primary 73.8 | MITF inh conf inactive | AS interf ctr inactive
COc1ccc(/C=C2\SC(=O)N(CO)C2=O)c(OC)c1	none
O=c1[nH]c2ccc(S(=O)(=O)Nc3ccccc3)cc2o1	none
COc1ccc(C2=C/C(=C/c3ccncc3)C(=O)O2)cc1OC	none
